In PubChem BioAssay AID1159506 (National Center for Advancing Translational Sciences (NCATS), 2015):
Whole data set: some 59,000 sequences, median the read-out near -0.00055, cut for the lowest 2% near -2. Only a selection was taken, and the lowest values are over-represented in it overall.

Assay: Identification of proteins required for the processing of the EWS-FLI1 nascent transcript;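 further: robust z of luciferase light less the median z of siRNAs with the same seed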
Conditions: TC32 Ewing sarcoma NR0B1-luc vs CMV-luc (EWS-FLI1 target promoter against control promoter), 48 h; screened at 20 nM (by protocol)
Method in brief: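 Parallel TC32-NR0B1-luc and TC32-CMV-luc reverse transfections with 20 nM siRNA in RPMI-1640/10% FBS, luciferase measured 48 h later. Seed-adjusted z-scores from normalized, z-score-MAD transformed data; AllStars negative and siGL4 controls on each plate.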

First: AGAAGUUUUUGCUCUGUCC against DYRK4
Second: AAAUGUACAGAACUAUCUC against PADI2
The seed-corrected z-score of the first is higher: 0.321 for the first, -2.36 for the second.

First: UCUCUGAAGAGUACAGGAG against PTOV1
Second: UCAGGUGCAAAGCUACUGG against PARK2
The seed-corrected z-score of the first is higher: 0.398 for the first, -2.4 for the second.

Compared with UCAUUGACAUUGGUCACGG against CYP27C1, UUAUAACCACUGACUCUCC against MIPEPP3 is higher in seed-corrected z-score: -0.22 for the first, 0.124 for the second.

First: UAUUGUUCUUGUCCUUUUG against TERF1
Second: AACCGAGUCAGAAUGGUGC against SDC1
The seed-corrected z-score of the first is lower: -0.319 for the first, 0.384 for the second.

First: UUUGGAAGACUGGAGCAGG against CTIF
Second: UUCCCAUACCCUAUGGUCG against KCNK10
The seed-corrected z-score of the first is higher: 0.631 for the first, -0.13 for the second.

Compared with UCUACUGUCAUUGAGACCA against SNRPB, UCUGGUACUCAGAAGGUCC against COPS5 is higher in seed-corrected z-score: -2.67 for the first, 1.12 for the second.

Compared with AUAGUAACGAUCAACUCCA against NDUFA1, AUCGAUAUAAACUGCUUCC against PDE1A is lower in seed-corrected z-score: 0.512 for the first, -2.44 for the second.

First: UAUGUACUUCAGGCGCCUG against SLC35A2
Second: AGUUUAUACAUUCUUUUCC against SPTLC1
The seed-corrected z-score of the first is higher: 0.271 for the first, -0.145 for the second.

First: UAGAAGAUAGGUGAAGUGA against DNAJC22
Second: UUACACUCAAGAAGAUUUC against GPR141
The seed-corrected z-score of the first is higher: 0.192 for the first, -0.389 for the second.

First: UUAACGUCCACCACCAGAG against TYMP
Second: UCAUUGAGAAUUCUCCGGG against NENF
The seed-corrected z-score of the first is lower: -0.582 for the first, 2.29 for the second.

Compared with AUCGUCCCAGUAAAUGUCC against BEST3, UAGACUAACAUUGACUUAG against LOC150519 is higher in seed-corrected z-score: -0.819 for the first, 0.00864 for the second.

Going from UCUUUGCUAAGCUCGGAGG against RAD51C to AUAGAUAUGUUCACAAGUG against UNC119B, the seed-corrected z-score rises from -2.07 to 0.327.

Compared with UAGGGCGCAAGGGUAUGUG against SPDYE3, UUACUAGCUCCGGUGGCAC against KCNK4 is higher in seed-corrected z-score: -0.136 for the first, -0.0516 for the second.

Going from UUUAUCCCGAAGGAGGUUC against CAB39L to UGUAUUCCAACCUACAAAC against HGSNAT, the seed-corrected z-score rises from -2.55 to -0.666.

Compared with AAUCUAACAAAUGAAGGUG against EIF2A, AUAGUUCCUUUGACUAUGG against IKZF5 is lower in seed-corrected z-score: 0.719 for the first, -0.306 for the second.

First: UCUAAUCCAAGUUCUACUG against AKAP5
Second: UUGUGGGUGGUGAAGAGGC against EPOR
The seed-corrected z-score of the first is lower: -0.304 for the first, 0.293 for the second.

Compared with AACCUGGUAAGUCUCGAUG against PPP2R2B, UAACGGAUGGUGUGGUUUC against BCOR is higher in seed-corrected z-score: -0.459 for the first, -0.0753 for the second.

Compared with UACCUUUUAUCCUGGGUUG against LOC285423, UAGUGUAAACAAGAAGUUG against ABHD10 is higher in seed-corrected z-score: -2.09 for the first, 0.996 for the second.

First: AAAGCGAGCACUGCGGAUC against CCDC102A
Second: UAGAGCACAGGAUAGAACC against RAP1GAP
The seed-corrected z-score of the first is lower: -0.304 for the first, 0.295 for the second.

Compared with UGUCUUCUAAGUAGAGCCU against VIPR2, AACGAAACAAACUUGGUCC against NGEF is higher in seed-corrected z-score: -2.47 for the first, 0.943 for the second.

Compared with UAUCCUAAAAUCGCUGUUG against ARNTL2, UCCCAUUGAAAGCAUAUCC against TSHR is lower in seed-corrected z-score: -0.114 for the first, -1.47 for the second.

Going from UAUCUUUAUCAAAACCUCG against EFCAB1 to UAUGGAAUAAGUUGCUCGA against MED30, the seed-corrected z-score rises from -0.824 to -0.0259.

First: UUGACUACGAUGAGCUUGC against ETV3L
Second: UUAUUAUGUAUGCAUCUGG against LINC00632
The seed-corrected z-score of the first is higher: 1.16 for the first, -0.334 for the second.

First: ACAGUGGUGAGUUAUCUCA against CDC42
Second: AUGGAUUCUUCAAUCGUCC against SMARCAD1
The seed-corrected z-score of the first is lower: -2.8 for the first, 0.8 for the second.

Going from AGUCAUAUCAUUUAUAGUG against FOXQ1 to UUUCAAUUUAGUUUGAUGA against LOC728147, the seed-corrected z-score rises from -0.473 to 0.0773.

First: AUUACUUCGAGACUUGCUG against LCLAT1
Second: AAACUUAGUAGAGUUGUCC against LOC342541
The seed-corrected z-score of the first is lower: -0.482 for the first, 0.528 for the second.

Going from GUUGUGACCUGUCACGAUG against CTU1 to UGCUUGACAACUGGCCACC against RPL18AP4, the seed-corrected z-score rises from -1.99 to -0.411.

Going from UCAUCAUCUUCUUCGAGGC against DCLRE1A to UAGAGGACCUUCAUGUUGU against THY1, the seed-corrected z-score rises from -2.16 to 0.624.

First: UUAUCUGGAAUGAACAAUG against PHF3
Second: UACGAUCAUUGCACUGUCC against FBN1
The seed-corrected z-score of the first is lower: -0.486 for the first, -0.21 for the second.

First: UAUGUAUCUACCCAUCCGC against ATG3
Second: UGACUGUUCACGGAAUUCU against TGM3
The seed-corrected z-score of the first is lower: -1.27 for the first, -0.755 for the second.

Compared with UCUUUAGGAAUGUAAAGCC against SKIV2L2, UCAUUUUCGACCACCUUUC against WBSCR16 is lower in seed-corrected z-score: 0.824 for the first, -0.738 for the second.

Compared with UUAGGAACUCGAACGACGU against GTF2F1, UUCUUCUUAGAUUUAUGCC against RPL3 is lower in seed-corrected z-score: 0.889 for the first, -2.09 for the second.

Compared with UCUCGAUUGAGGGUGGUUG against FLRT3, AUAGGUGCAAGGCUUGUGC against C1orf56 is lower in seed-corrected z-score: 0.383 for the first, -2.01 for the second.

First: UCUUCUCGAACAGAGGUCG against F2
Second: UGAGGGUUUAGCAUCAAGC against PCGF1
The seed-corrected z-score of the first is higher: -0.0868 for the first, -1.47 for the second.

Compared with UCUUUUAACGACCUCCUGC against SLC35D3, UCGCGGAUCUCCUUUGUGG against HMGN2P18 is lower in seed-corrected z-score: 0.495 for the first, -0.51 for the second.

Going from AAAGUCCCAAGUGCUAAGA against FAM180B to UUCUCGAUGCGGUCCAUCC against RILPL1, the seed-corrected z-score falls from 2.95 to 1.36.

Compared with UUUGGUAGAAAAUUGCAGA against FJX1, UUCCGUUCCACCUCCAUCA against SPATC1 is lower in seed-corrected z-score: -0.707 for the first, -2.15 for the second.

Going from UCAUCUACCUGUAUUACCU against CDCA8 to AAUGGUAGUAGCGGAAUCG against SLC12A6, the seed-corrected z-score falls from -0.479 to -1.16.

Compared with UAUGUACUUCUGACAAGUC against RNF125, UAUCUAGCAGCUCUCCCAG against AMHR2 is higher in seed-corrected z-score: 0.00921 for the first, 0.151 for the second.

Going from UAACCGACUGGGUAGAGCG against EMC4 to UCUCUGCUCAAUGUUUUCU against LBH, the seed-corrected z-score falls from 0.348 to -2.25.

First: UACGAGGAUGUUGUAUUCC against N4BP1
Second: UACAGUACAAACAAGGCUG against CEBPA
The seed-corrected z-score of the first is higher: -0.092 for the first, -0.377 for the second.

Going from UUAACUGCUAGUGUAUUGG against TCP1 to UCAAGGAUAAGAGAGAUUG against RORC, the seed-corrected z-score rises from -1.18 to 0.034.

Compared with UGCGAUUGAAUAUUCUACG against CSRNP3, AUUCUUACAAUCUAAAGGC against SUPT7L is higher in seed-corrected z-score: -2.35 for the first, 0.435 for the second.

Compared with AGAGGUUGUACAUUCUUCG against SESN2, UUCUUAGACACGUAGUACC against KAT2B is higher in seed-corrected z-score: -2.47 for the first, 0.834 for the second.

Going from UAGGGAUUCCCUGUAGUUC against COLEC10 to AUCUGUCUGAGUGCAAAUC against HIPK1, the seed-corrected z-score falls from 1.57 to -0.0595.

Compared with UUGGUAUCAAGGUCUACAC against DENND4B, AUUGUAUACAGCGAGUUCU against GP1BA is higher in seed-corrected z-score: -0.319 for the first, 0.181 for the second.

Compared with AUCCGGAACCUGUAGAUCG against CCDC130, AAUGGUCUUGUUGGUCUCC against TSNARE1 is lower in seed-corrected z-score: -0.0498 for the first, -2.7 for the second.

Compared with UGAUUAACCAGUACUGAUG against C5orf42, AUUAGAACUACAGCUCUCG against LOC648999 is lower in seed-corrected z-score: 0.83 for the first, 0.638 for the second.

Compared with UCGAUGGUAAGGUAAGAGC against DNMT3B, UCUCGUAGAACAUUGCUGG against VPS53 is higher in seed-corrected z-score: -2.25 for the first, -0.933 for the second.

First: AAAGCUGGAAUAAAUAGUC against DLX5
Second: UGAAUGUCAAUGUCGUAUG against PCDHB1
The seed-corrected z-score of the first is lower: -0.397 for the first, -0.133 for the second.

First: UGUUGUUCUUGACUGACUG against SNRPD2P1
Second: UUAGUGAUAUUCUUGACAG against PSMD5
The seed-corrected z-score of the first is lower: -4.32 for the first, 0.816 for the second.

Going from UCAUGUAAAACUCUCGGCC against PARS2 to UCAUUGAAGUGCUUAGUGG against RASGRF1, the seed-corrected z-score falls from -0.0062 to -0.277.

First: UGUUGUAGAUCCAUAGUUC against KLHDC2
Second: UCCAUGUCAUGUAAAUUUC against MR1
The seed-corrected z-score of the first is lower: -4.33 for the first, -0.441 for the second.

Compared with AUUGCAAAAGUAGAUUUAC against RPL26P30, UUCAGUUCUAGAGGUCUGC against TMEM53 is lower in seed-corrected z-score: 0.181 for the first, -0.0791 for the second.

First: UUCGCUUCCAGUUCACCUC against MBOAT1
Second: UAUGUGACGAGGGUCAUGC against THBS1
The seed-corrected z-score of the first is higher: 0.704 for the first, -2.07 for the second.

First: AAACCCUUCACAGUCUUGG against LOC388955
Second: AGCUAUAUUAUUCACAGCC against BTF3L4
The seed-corrected z-score of the first is higher: 0.158 for the first, -0.0759 for the second.

First: UGUCUAAUAAACAAGUUAC against DNA2
Second: UCUCCGAUGAGAGCUUUGG against GNS
The seed-corrected z-score of the first is lower: -0.418 for the first, -0.354 for the second.

Compared with AUAGUGUAAAGAACAUCCG against HNRNPL, UCCAUUACAAUCGACCUUU against PROK2 is lower in seed-corrected z-score: 2.46 for the first, -0.664 for the second.

Going from UUCCCGUUCAUUUUGCAAC against ASZ1 to AAGGUGUCGAUGUCCAUGG against MSLNL, the seed-corrected z-score falls from -0.283 to -2.6.

Going from AAAUCAACCAAUUAAAGUC against LOC403323 to UGUUCAAUCUUGGAGCUGG against LRRC8E, the seed-corrected z-score rises from 1.01 to 1.15.

Going from AAAGAUCAAAUCUGAUUCC against MRPL19 to AUAUGUUCAAGGUGAUUCG against OR6K2, the seed-corrected z-score rises from -0.8 to -0.456.

Going from AUCGCGAACACUAACGUAC against SUB1 to UUAGGUAACGGAAACGGGC against LDHC, the seed-corrected z-score rises from -0.141 to 0.562.

First: UUGGUAUUGAUCGUUUAUG against DCUN1D1
Second: AUACCGAAAACCUUCGCCC against ABCA3
The seed-corrected z-score of the first is higher: 1.03 for the first, 0.623 for the second.

Going from UAUGGUUACAAAGGGAACU against ZNF669 to UCAGGUACAAUUCUGAUUC against KRT38, the seed-corrected z-score falls from 0.508 to -0.223.

First: UUGGGUGUCAGGAUCUCGU against MYH14
Second: UACAUCUCCAGGGUCAGCG against CALY
The seed-corrected z-score of the first is lower: -2.4 for the first, -0.514 for the second.

First: UCUGCGACUCCUGUUCUGC against WRBP1
Second: UUUGUAAGGUUGCUGAUCG against CLIP1
The seed-corrected z-score of the first is lower: 0.0575 for the first, 0.221 for the second.

For UUCUCGUCUAGUUUGCAUC against SH3RF3, the seed-corrected z-score was 0.155.
